Compound activity (PubChem BioAssay)
IL1B secr inh: inflammasome signaling inhibition, IL-1 beta readout | THP-1 LPS/ATP IL-1B secretion, AlphaLISA, 16 h; active compounds read low | activity change, % at 57.5 µM | 360,000 tested, 4.7% active | AID 743279; in the data active = activity change below about -50%; inconclusive = mostly about -30% to -49%; also: % is scaled to controls: 0 for no effect and ±100 for the full control effect
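Secreted IL-1B measured by AlphaLISA bead assay after 16 h compound exposure of THP-1 cells; compounds (final up to 57.5 uM) added 1 h before LPS (250 ng/mL) and ATP (1.25 mM) stimulation; lower signal means less secretion.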
S2 tox: cell viability loss in ATXN counter-screen | 400,000 tested, 0.49% active | S2 cells (HEK-293 line with an ATXN2-luciferase reporter) viability, CellTiter-Fluor protease fluorescence, 24 h | Potency, µM (titrated, usually from 56.7 µM), most hits filed as cytotoxic; also: potency is read from the fitted curve at half-maximal effect; nearly all actives have a fitted effect of over 40% in size
ATXN2 expr inh: ATXN2 expression inhibition. HEK-293 ATXN2-luciferase reporter, luminescence, 24 h. Potency, µM (doses to about 57 µM), without a hit: at the highest dose activity change, negative = inhibition, hits mostly inhibitors. AID 1745845. 360,000 tested, 0.72% active; also: potency is read from the fitted curve at half-maximal effect; % is scaled to controls: 0 for no effect and ±100 for the full control effect; nearly all actives have a fitted effect of over 55% in size
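ATXN2-luciferase reporter cells (luciferase flanked by upstream and downstream ATXN2 gene portions) were treated 24 h at 37 °C with compounds at up to 57 uM. SteadyGlo luminescence gave expression; GF-AFC fluorescence gave viability.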
USP2a inh: blocks human ubiquitin-specific protease USP2a. Potency, µM (doses to about 38.3 µM), without a hit: top-dose activity change, negative = inhibition, actives largely listed as inhibitors. AID 463254. 330,000 tested, 0.01% active. USP2 core, Ub-CHOP2 coupled fluorogenic reporter, 485/531;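 also: potency is read from the fitted curve at half-maximal effect; plate controls were DMSO wells for no effect and full inhibition by NEM control for full effect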
Target sequence (O75604 whole entry, looked up): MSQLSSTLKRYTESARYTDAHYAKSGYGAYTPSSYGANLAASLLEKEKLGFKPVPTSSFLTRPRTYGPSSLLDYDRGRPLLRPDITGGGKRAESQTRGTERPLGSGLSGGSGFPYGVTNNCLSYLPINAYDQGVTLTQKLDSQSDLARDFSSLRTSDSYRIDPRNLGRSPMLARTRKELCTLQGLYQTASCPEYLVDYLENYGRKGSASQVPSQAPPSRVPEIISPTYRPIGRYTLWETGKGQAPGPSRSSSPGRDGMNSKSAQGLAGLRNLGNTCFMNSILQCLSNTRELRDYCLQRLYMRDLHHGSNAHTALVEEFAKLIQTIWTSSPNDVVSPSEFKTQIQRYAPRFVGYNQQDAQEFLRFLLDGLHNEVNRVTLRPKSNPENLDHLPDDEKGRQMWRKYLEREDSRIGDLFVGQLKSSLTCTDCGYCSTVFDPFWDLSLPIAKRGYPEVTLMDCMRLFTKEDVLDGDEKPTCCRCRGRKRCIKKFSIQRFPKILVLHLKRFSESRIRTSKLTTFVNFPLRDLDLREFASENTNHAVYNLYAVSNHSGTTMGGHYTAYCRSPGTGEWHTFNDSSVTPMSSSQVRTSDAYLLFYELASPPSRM
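Cell-free coupled assay: 10nM USP2 core preincubated 30min RT with compound in Tris-HCl pH 8.0/CaCl2/CHAPS buffer, then 25nM Ub-CHOP2 and 25nM reporter substrate; fluorescence (Ex 485/Em 531) read after 60min RT, normalized to NEM inhibition, concentration-response curves fitted.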
USP1-UAF1 inh: blocks the human USP1/UAF1 deubiquitinase complex; O94782; recombinant USP1/UAF1, Ub-Rhodamine cleavage fluorescence; Potency, µM (series often up to 57.1 µM), inactives show at the highest dose activity change, negative = inhibition, most hits filed as inhibitors; 390,000 tested, 0.23% active; also: potency is read from the fitted curve at half-maximal effect; % is scaled to controls: 0 for no effect and ±100 for the full control effect; nearly all actives have a fitted effect of over 60% in size
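USP1/UAF1 complex at 1 nM was preincubated with compound for 15 min at room temperature, then Ub-Rho substrate (150nM final) was added. Fluorescence (480/540 nm) was read kinetically, 6 reads every 60 seconds.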
The depositor's hits bear a star; i = inactive; ? = inconclusive; nt = not tested or not shown; [ ] = remark or other dose. A selection: hits, their analogues and other compounds. The true share with any hit is near 4.8%. Unless noted, calls follow the shape of the dose curve; as a rule, active = well fitted curve in the direction sought with a large enough effect; inconclusive = small, poorly fitted or top-dose-only effect, or another doubt; inactive = no such curve, though single readings can be large; an effect the other way counts as inactive or inconclusive.

SMILES | IL1B secr inh | S2 tox | ATXN2 expr inh | USP2a inh | USP1-UAF1 inh
CC1CCN(CCCNC(=O)c2cc(Sc3ccc(F)cc3)nc3ccccc23)CC1 | nt | nt | nt | nt | -14.5%
Cc1cccc(C)c1-n1c(SCC(=O)N2CC(=O)Nc3ccccc32)nc2ccccc2c1=O | -11.0 | ? | -12.8% | 2.3% | -20.8%
O=C(NCCCN1CCOCC1)c1cc2c(=O)[nH]c3ccccc3c2s1 | -50.5* | i | -10.2% | -0.6% | 1.0%
CCOC(=O)c1c(NC(=O)CSc2n[nH]c(N)n2)sc(CC)c1C | -92.2* | i | -17.3% | -0.3% | -19.8%
Fc1ccc(-n2nnnc2-c2cnc(-c3cccs3)nc2C(F)(F)F)cc1 | -80.5* | ? | ? | -6.4% | -20.2%
COc1cc(/C=C2/C(=O)NN(c3cccc(C)c3)C2=O)ccc1OC(=O)c1ccco1 | -68.9* | ? | -36.0% | -1.2% | ?
CCC1CCCCN1c1cc(C)nc2cc(-c3cccc(C)c3)nn12 (stereo not drawn) | -98.5* | i | -27.9% | -2.6% | -17.4%
Cc1c([N+](=O)[O-])cnc(Sc2ccccc2)c1[N+](=O)[O-] | -16.5 | 14.1µM* | nt | nt | -9.9%
CC(C)Cc1ccc(C(C)C(N)=NCCc2ccccc2)cc1 (stereo not drawn) | -91.0* | ? | ? | 0.1% | -21.6%
Cc1cc(C)cc(-n2ncc3c2CCCC3NC(=O)c2cc(C)oc2C)c1 (stereo not drawn) | -28.9 | ? | -6.8% | 0.1% | -23.9%
CCN(CC)C(=O)c1ccc2nc([C@@H]3O[C@H](CO)[C@H](O)[C@H](O)[C@H]3O)[nH]c2c1 | 19.8 | i | 14.7% | nt | nt
Cc1ccc(NC(=O)c2cccc(C(=O)Nc3ccc(C)c(C)c3)n2)cc1C | i | i | -17.8% | -0.3% | -4.4%
Cc1cccc(N2CCN(Cc3nnc(-c4ccccc4C)o3)CC2C)c1 (stereo not drawn) | nt | i | 12.6% | nt | -6.3%
Cc1csc(-c2nnc(Nc3ccc(Oc4ncccc4-c4ccnc(N)n4)cc3)c3ccccc23)c1 | nt | nt | 12.2µM* | nt | nt
CCN(CC)CCCn1c(SCC(=O)Nc2cccc(F)c2)nnc1-c1ccoc1C | -7.2 | i | -1.8% | 0.7% | -8.2%
CCCCC[C@H](O)/C=C/[C@H]1C=CC(=O)[C@@H]1C/C=C\CCCC(=O)O | nt | nt | nt | -22.2% | nt
CC(=O)Nc1nc(-c2ccccc2)c(-c2ccccc2)o1 | -66.3* | i | nt | 1.0% | -11.7%
Cc1ccc(/C(=N\O)c2oc3c(C)c4oc(=O)cc(C)c4cc3c2C)cc1 | -28.6 | ? | ? | 2.5% | -3.7%
Cc1ccc(S(=O)(=O)/C(=C/Cl)NC(=O)c2ccccc2)cc1 | -72.9* | ? | 10µM* | 0.4% | -4.0%
CCOC(=O)c1c(N)sc2c(OCC)c(Br)ccc12 | -24.0 | ? | -16.2% | 3.5% | -18.0%
CCC(c1nnnn1CCc1ccccc1)N(Cc1ccco1)Cc1cc2cc(C)cc(C)c2[nH]c1=O (stereo not drawn) | -52.8* | i | -25.9% | 0.5% | -22.1%
COc1ccc(C(=O)c2c(C(F)(F)F)oc3c2C(=O)c2ccccc2C3=O)cc1 | ? | 22.4µM* | 31.6µM* | -1.3% | ?
NC[C@H]1O[C@H](O[C@H]2[C@H](O)[C@@H](O[C@H]3O[C@H](CO)[C@@H](O)[C@H](N)[C@H]3O)[C@H](N)C[C@@H]2N)[C@H](N)[C@@H](O)[C@@H]1O | nt | i | 8.7%[25.6 µM] | nt | nt
C=CC[C@@H](CC(=O)N[C@H](CO)Cc1ccccc1)C(=O)N[C@H](COC(=O)[C@@H](CC=C)Cc1ccc(F)cc1)Cc1ccccc1 | -1.6 | i | 5.1% | -9.7% | -18.4%
COc1ccc(NC(=O)N(C)C[C@H]2Oc3c(NC(=O)Nc4ccc(C(F)(F)F)cc4)cccc3C(=O)N([C@H](C)CO)C[C@@H]2C)cc1 | ? | ? | ? | -8.1% | -18.8%
SMILES | IL1B secr inh | S2 tox | ATXN2 expr inh | USP2a inh | USP1-UAF1 inh
Cc1ccc2[nH]c(=O)c(CN(Cc3ccc4c(c3)OCO4)Cc3nnnn3C3CCCC3)cc2c1 | -55.8* | i | -7.3% | nt | -5.0%
Cc1cccc(CCNC(=O)C2CCC(CNS(=O)(=O)c3c(C)cc(C)cc3C)CC2)c1 (stereo not drawn) | nt | nt | nt | nt | -4.6%
CCCCC(=O)NC(c1ccc(N(C)C)cc1)c1ccc2cccnc2c1O (stereo not drawn) | 116.4 | ? | ? | 1.5% | -20.8%
COc1cc(/C=N/Nc2nc3ccccc3s2)ccc1OC(=O)c1ccccc1F | -71.2* | i | 130.6% | 2.7% | -12.5%
C[C@@H](NCc1cc2ccccc2[nH]1)c1cccc2ccccc12 | nt | nt | -15.9% | nt | nt
CCCCCCCCN1C(=O)[C@H](CC(=O)NCC2CCCCC2)C[C@@]2(C(=O)OCC)CCCC=C12 | -51.3* | ? | ? | nt | nt
O=C(NC(NC(=S)Nc1ccccc1)C(Cl)(Cl)Cl)c1cccc(Cl)c1 (stereo not drawn) | -94.5* | i | ? | -9.5% | -17.8%
CCCC(=O)Oc1c(S(=O)(=O)c2ccc(C)cc2)c(C)nn1C(C)(C)C | 22.7 | i | -24.0% | 1.1% | -20.6%
CN1CCN(c2ccc(C(=O)c3ccc(Br)cc3)cc2[N+](=O)[O-])CC1 | -219.6* | i | -16.4% | -1.0% | -7.9%
O=C(Nc1ccc(Cl)c(Cl)c1)OCCNC(=O)c1ccncc1 | -10.4 | i | -18.4% | 1.8% | -3.4%
CC1=NN(c2ccc(C)cc2)C(=O)/C1=C\C=C\c1ccccc1 | -180.3* | ? | ? | 5.3% | ?
O=C(NCc1ccco1)c1cc(S(=O)(=O)N2CCOCC2)c(Cl)cc1Cl | 2.6 | i | -15.9% | 1.1% | -3.6%
O=C1NC[C@H](Cc2ccc(O)cc2)N(C[C@H]2CCCN2C[C@H](Cc2ccc(O)cc2)N2C[C@H](Cc3ccc(O)cc3)N(CCc3ccccc3)C(=O)C2=O)C1=O | -3.6 | i | 8.9% | nt | nt
CC(NC(=O)CCc1nc2cc(S(=O)(=O)N3CCOCC3)ccc2n1C)c1ccc(S(N)(=O)=O)cc1 (stereo not drawn) | -3.3 | i | -9.0% | 2.7% | -1.6%
Cc1ccc(-n2c(O)c(/C=N/Nc3ccc(S(=O)(=O)N4CCOCC4)cc3[N+](=O)[O-])c3ccccc3c2=O)c(C)c1 | -65.4* | ? | ? | -0.3% | -16.4%
OC1(c2cccnc2)CCN(Cc2ccc3c(c2)CN(Cc2ccc4nsnc4c2)CCO3)CC1 | nt | i | nt | nt | nt
CN(CC(=O)Nc1ccc(Cl)c(Cl)c1)C(=O)C12CC3CC(CC(C3)C1)C2 | -54.1* | i | -11.9% | 0.2% | -10.4%
O=C(COC(=O)c1ccccc1C(F)(F)F)NC(=O)NCc1ccco1 | 12.1 | ? | 7.8% | 4.5% | -14.6%
